PubChem BioAssay (NCATS)
Inconclusive results are not listed. Where a call stands in place of a potency, no number is given. Calls of active or inactive are those of the source. The call rests on the fitted dose curve; in most records, active means well fitted inhibition curve with a large enough effect; inconclusive means small, poorly fitted or top-dose-only effect; inactive means flat fitted curve, though single readings scatter.

Target: Glutathione peroxidase 1 (Homo sapiens) (UniProt P07203)
Assay: Primary qHTS Assay for Inhibitors of Recombinant Selenoprotein Glutathione Peroxidase 1 (GPX1) (AID 1845191)
Details: recombinant GPX1, GR-coupled NADPH fluorescence, 15 min; series mostly up to 48.8 µM
Outline: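 NADPH consumption tracked by fluorescence at 340/450 nm between t=0 and t=15 min, room temperature. Final mix: 10 nM GPX1, 100 nM glutathione reductase, 1 mM GSH, 0.5 mM NADPH, 0.5 mM cumene hydroperoxide, 0.01% BSA; 30 min compound–enzyme preincubation.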
Further: nearly all actives have a fitted effect of over 65% in size.

Sequence of Glutathione peroxidase 1 (Homo sapiens) (P07203 whole entry, looked up): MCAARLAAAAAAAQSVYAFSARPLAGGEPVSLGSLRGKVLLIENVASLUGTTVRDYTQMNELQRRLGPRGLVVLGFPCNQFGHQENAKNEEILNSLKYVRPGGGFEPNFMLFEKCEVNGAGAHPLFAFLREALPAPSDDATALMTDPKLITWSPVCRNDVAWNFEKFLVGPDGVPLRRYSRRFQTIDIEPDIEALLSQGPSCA

Q: For `COc1ccccc1-c1ccc(-c2cn(C(=O)N3CCCCC3Cc3ccccc3)nn2)cc1` (stereo not given), which Potency is on record?
A: inactive

Q: `CC[C@@H]1C[C@]1(NC(=O)[C@@H]1C[C@@H]2CN1C(=O)[C@H](C(C)(C)C)NC(=O)OCC(C)(C)CCCCc1cccc3c1CN(C3)C(=O)O2)C(=O)NS(=O)(=O)C1CC1` was tested. Which Potency did it give?
A: inactive

Q: `CC(C)=CCc1cc2c(cc1O)OC[C@H]1c3ccc(O)cc3O[C@@H]21` was tested. Which Potency did it give?
A: inactive

Q: How did the Potency turn out when `COc1ccccc1C(=O)Nc1cccc(NC(=O)c2cccc(C)c2)c1` was run?
A: inactive

Q: For `COC1CC(=O)C23C(=O)NC(CC(C)C)C2C(C)C(C)=CC3/C=C(\C)CCCC1O` (stereo not given), which Potency is on record?
A: inactive

Q: Which Potency does the source give for `CNc1nc(Nc2ccc(C(=O)N3CCOCC3)cc2OC)nc2[nH]cc(Cl)c12` here?
A: inactive

Q: Which Potency does the source give for `COc1cc(N2CCC(N3CCN(C)CC3)CC2)ccc1Nc1ncc(Cl)c(Nc2ccccc2P(C)(C)=O)n1` here?
A: inactive

Q: How did the Potency turn out when `O=C([C@@H](Cc1cccc(C(F)(F)F)c1)NS(=O)(=O)c1cc(F)c2c(c1)CCNC2)N1CCCC1` was run?
A: inactive

Q: Which Potency does the source give for `CC(C)c1ccc(-c2cc(=O)c3ccccc3o2)cc1` here?
A: inactive

Q: Which Potency does the source give for `Cc1ccc(-c2ncccn2)c(C(=O)N2C[C@H](COc3ccc(F)cn3)CC[C@H]2C)c1` here?
A: inactive

Q: `O=C(Nc1nc2ccc([N+](=O)[O-])cc2s1)C1CCCCC1` was tested. Which Potency did it give?
A: inactive

Q: For `Cc1cc(C(C)Nc2ccccc2C(=O)O)c2nc(N3CCOCC3)cc(=O)n2c1` (stereo not given), which Potency is on record?
A: inactive

Q: Which Potency does the source give for `C/C1=C\CCC2=CC(OC2=O)C(C)(C)/C=C/C1=O` (stereo not given) here?
A: inactive

Q: `CC(O)(C(=O)C1CC1(CO)COC1OC(CO)C(O)C(O)C1O)C1C(O)CC2C3CC=C4CC(O)CC(O)C4(C)C3C(O)CC21C` (stereo not given) was tested. Which Potency did it give?
A: inactive

Q: With `COc1cc2c(c(OC)c1CC=C(C)C)C[C@H](c1ccc(O)c(CC=C(C)C)c1O)CO2` as the molecule, how does the Potency read?
A: inactive

Q: For `CCC(C)C(=O)OC1C(C)C2(O)C(C=C(CO)CC3(O)C(=O)C(C)=CC32)C2C(C)(C)C12OC(=O)C(C)C` (stereo not given), which Potency is on record?
A: inactive

Q: Which Potency does the source give for `COC1CCN(c2cccc(-c3cc(NC(C)=O)nc(-n4nc(C)cc4C)n3)n2)CC1` here?
A: inactive

Q: Which Potency does the source give for `CCN1CCN(Cc2ccc(NC(=O)c3ccc(C)c(Oc4ncnc5[nH]c(C)cc45)c3)cc2C(F)(F)F)CC1` here?
A: inactive

Q: With `COc1ccc(OC)c(-c2ccc(NC(=O)c3ccncc3F)cc2)c1` as the molecule, how does the Potency read?
A: inactive

Q: `Cc1cc(C(=O)Nc2cc(Nc3ccc4c(/C=C/c5ccccn5)n[nH]c4c3)ccc2F)n(C)n1` was tested. Which Potency did it give?
A: inactive

Q: How did the Potency turn out when `Cc1ccc(O)cc1Nc1ccnc(Nc2cccc(C(N)=O)c2)n1` was run?
A: inactive

Q: For `Cc1ccnn1-c1ccc(C(=O)N2CCN(S(=O)(=O)c3ccc(Cl)c(C(F)(F)F)c3)CC2)cc1`, which Potency is on record?
A: inactive

Q: `C=C1/C(=C/C=C2\CCC[C@]3(C)[C@@H]([C@@H](C)OCCC(O)(CC)CC)CC[C@@H]23)C[C@@H](O)C[C@@H]1O` was tested. Which Potency did it give?
A: inactive

Q: `Cn1ncnc1[C@@H]1c2n[nH]c(=O)c3cc(F)cc(c23)N[C@H]1c1ccc(F)cc1` was tested. Which Potency did it give?
A: inactive

Q: `CN1CC2CN(c3ccc4oc5ccccc5c(=O)c4c3)CC2C1` (stereo not given) was tested. Which Potency did it give?
A: inactive

Q: With `CC(C)(C)c1ccc(-c2nc3c(N4CCN(Cc5ccc6nccnc6c5)CC4)cccc3[nH]2)cc1` as the molecule, how does the Potency read?
A: inactive

Q: For `CC(C)S(=O)(=O)NC[C@@H]1CC(c2ccc(N3CCCC3)c(F)c2)=NO1`, which Potency is on record?
A: inactive

Q: For `COc1cc(F)c(C(C)C)cc1-c1ccc(C(F)(F)F)cc1CN1C(=O)OC(c2cc(C(F)(F)F)cc(C(F)(F)F)c2)C1C` (stereo not given), which Potency is on record?
A: inactive

Target: Phospholipid hydroperoxide glutathione peroxidase GPX4 (Homo sapiens) (UniProt P36969)
Assay: Primary qHTS Assay for Inhibitors of Recombinant Selenoprotein Glutathione Peroxidase 4 (GPX4) (AID 1845192)
Details: recombinant GPX4, GR-coupled NADPH fluorescence, 15 min; series mostly up to 50 µM
Outline: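 NADPH consumption followed by fluorescence at 340/450 nm, t=0 and after 15 min at room temperature. Reaction started with cumene hydroperoxide (0.5 mM final) after 30 min compound–GPX4 preincubation; final 200 nM GPX4, 100 nM GR, 1 mM GSH, 0.5 mM NADPH.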

Sequence of Phospholipid hydroperoxide glutathione peroxidase GPX4 (Homo sapiens) (P36969 whole entry, looked up): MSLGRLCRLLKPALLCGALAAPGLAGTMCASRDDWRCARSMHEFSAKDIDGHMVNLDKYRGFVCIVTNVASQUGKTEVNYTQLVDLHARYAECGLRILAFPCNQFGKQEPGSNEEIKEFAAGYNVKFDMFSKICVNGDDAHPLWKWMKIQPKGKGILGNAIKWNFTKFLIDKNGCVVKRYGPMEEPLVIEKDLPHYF

Q: For `O=C(Nc1nnc(-c2ccc3c(c2)OCCO3)o1)C1CCCCC1`, which Potency is on record?
A: inactive

Q: With `CC(C)n1c(=O)c(C(=O)NC2CC3CCC(C2)N3C[C@@H](O)CN(C)S(C)(=O)=O)cc2ccccc21` (stereo not given in full) as the molecule, how does the Potency read?
A: inactive

Q: Which Potency does the source give for `NCC1CCN(c2nccc(-c3ccc4ccccc4c3)n2)CC1` here?
A: inactive

Q: Which Potency does the source give for `CCOc1ccc(-n2c(C(C)N(Cc3cccnc3)C(=O)Cc3ccc(F)c(C(F)(F)F)c3)nc3ncccc3c2=O)cc1` (stereo not given) here?
A: inactive

Q: `CCC(C)CC(=O)OC1C(=O)C(CO)=CC(O)C1C(C)C` (stereo not given) was tested. Which Potency did it give?
A: inactive

Q: With `COc1cc(-n2cnc3cc(-c4ccc(Cl)cc4)sc3c2=O)ccc1OCCN1CCCC1` as the molecule, how does the Potency read?
A: inactive

Q: With `CCc1ccc(-c2nc(CSCC(=O)NCCc3ccccc3)c(C)o2)cc1` as the molecule, how does the Potency read?
A: inactive

Q: Which Potency does the source give for `CC(=O)O[C@@H]1[C@@H](OC(C)=O)[C@H](C)O[C@@H](O[C@H]2[C@@H]3C=CO[C@@H](O[C@@H]4O[C@H](CO)[C@@H](O)[C@H](O)[C@H]4O)[C@@H]3[C@@]3(CO)O[C@@H]23)[C@@H]1OC(=O)/C=C/c1ccccc1` here?
A: inactive

Q: With `COc1ccccc1-c1ccc(-c2cn(C(=O)N3CCCCC3Cc3ccccc3)nn2)cc1` (stereo not given) as the molecule, how does the Potency read?
A: inactive

Q: With `CC(C)=CCc1cc2c(cc1O)OC[C@H]1c3ccc(O)cc3O[C@@H]21` as the molecule, how does the Potency read?
A: inactive

Q: `COc1ccccc1C(=O)Nc1cccc(NC(=O)c2cccc(C)c2)c1` was tested. Which Potency did it give?
A: inactive

Q: With `COC1CC(=O)C23C(=O)NC(CC(C)C)C2C(C)C(C)=CC3/C=C(\C)CCCC1O` (stereo not given) as the molecule, how does the Potency read?
A: inactive

Q: With `CNc1nc(Nc2ccc(C(=O)N3CCOCC3)cc2OC)nc2[nH]cc(Cl)c12` as the molecule, how does the Potency read?
A: inactive

Q: How did the Potency turn out when `COc1cc(N2CCC(N3CCN(C)CC3)CC2)ccc1Nc1ncc(Cl)c(Nc2ccccc2P(C)(C)=O)n1` was run?
A: inactive

Q: With `CC(C)c1ccc(-c2cc(=O)c3ccccc3o2)cc1` as the molecule, how does the Potency read?
A: inactive

Q: With `Cc1ccc(-c2ncccn2)c(C(=O)N2C[C@H](COc3ccc(F)cn3)CC[C@H]2C)c1` as the molecule, how does the Potency read?
A: inactive

Q: Which Potency does the source give for `O=C(Nc1nc2ccc([N+](=O)[O-])cc2s1)C1CCCCC1` here?
A: inactive

Q: `Cc1cc(C(C)Nc2ccccc2C(=O)O)c2nc(N3CCOCC3)cc(=O)n2c1` (stereo not given) was tested. Which Potency did it give?
A: inactive

Q: With `C/C1=C\CCC2=CC(OC2=O)C(C)(C)/C=C/C1=O` (stereo not given) as the molecule, how does the Potency read?
A: inactive

Q: How did the Potency turn out when `COc1cc2c(c(OC)c1CC=C(C)C)C[C@H](c1ccc(O)c(CC=C(C)C)c1O)CO2` was run?
A: inactive

Q: `CCC(C)C(=O)OC1C(C)C2(O)C(C=C(CO)CC3(O)C(=O)C(C)=CC32)C2C(C)(C)C12OC(=O)C(C)C` (stereo not given) was tested. Which Potency did it give?
A: inactive

Q: Which Potency does the source give for `COC1CCN(c2cccc(-c3cc(NC(C)=O)nc(-n4nc(C)cc4C)n3)n2)CC1` here?
A: inactive

Q: Which Potency does the source give for `COc1ccc(OC)c(-c2ccc(NC(=O)c3ccncc3F)cc2)c1` here?
A: inactive

Q: `Cc1cc(C(=O)Nc2cc(Nc3ccc4c(/C=C/c5ccccn5)n[nH]c4c3)ccc2F)n(C)n1` was tested. Which Potency did it give?
A: inactive

Q: `Cc1ccc(O)cc1Nc1ccnc(Nc2cccc(C(N)=O)c2)n1` was tested. Which Potency did it give?
A: inactive

Q: How did the Potency turn out when `CN1CC2CN(c3ccc4oc5ccccc5c(=O)c4c3)CC2C1` (stereo not given) was run?
A: inactive

Q: For `CC(C)S(=O)(=O)NC[C@@H]1CC(c2ccc(N3CCCC3)c(F)c2)=NO1`, which Potency is on record?
A: inactive
